Molecules are shown by their SMILES. Records with an inconclusive call do not appear. Entries that show only a call come without a potency. Activity calls are given as the source filed them. Calls follow the shape of the dose curve; as a rule, active = well fitted curve in the direction sought with a large enough effect; inconclusive = small, poorly fitted or top-dose-only effect, or another doubt; inactive = no such curve, though single readings can be large; an effect the other way counts as inactive or inconclusive.

Tested on in the first assay: not listed separately
The assay is described as follows: Primary fluorescence-based thiol-reactive (MSTI) qHTS assay for identification of artifact compounds. (AID 1845221). Also: nearly all actives have a fitted effect of over 65% in size. Also: potency is read from the fitted curve at half-maximal effect.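 As to activity change, negative = thiol reactive: thiol-reactive compounds lower the probe fluorescence signal.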 Particulars: MSTI thiol-reactivity probe, 1 h; series mostly up to 53.8 µM. Summed up:
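Probe: MSTI 4 uM, PBS pH 7.4, 2% DMSO. Incubation 1 h, RT, light-protected. Readout fluorescence 525/598 nm.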
In general terms: Quantitative high-throughput screening tests each substance at several concentrations.
`CC1=C2CC3OC3(C)CCC3OC3(C)CC2OC1=O` (stereo not given): the Potency result is “inactive”. Consider `CC(C)(O)c1ccc2c(c1)C(=O)CC1[C@](C)(CO)CCC[C@]21C` (stereo not given in full), for which the Potency was 13.1 µM (active).

Consider `CCc1cc2c(=O)c(-c3nc4ccccc4s3)coc2c(CN2CCCCC2)c1O`, for which the Potency entry is “inactive”. For `C=C1C(=O)O[C@H]2[C@H]1[C@@H](OC(=O)C(C)CO)C[C@@]1(C)[C@H](O)CCC(=O)[C@H]21` (stereo not given in full), the Potency result was “inactive”. Same read-out and setting: the entry for `COc1cc(/C=C/C(=O)OC2[C@H](O)CC(O)(C(=O)O)C[C@H]2O)ccc1O` (stereo not given in full) is “inactive”; for `CC/C=C/CC1=C(CCCCCCCC(=O)O)CCC1=O` it is “inactive”; for `N#CCc1ccc(O)cc1O[C@@H]1O[C@H](CO)[C@@H](O)[C@H](O)[C@H]1O` it is 13.1 µM (active). Turning to `C/C(=C\CCC(C)(O)c1ccc(C)cc1)C(=O)O` (stereo not given), the Potency entry was “inactive”. In the case of `CCOc1nc2cccc(C(=O)OCc3oc(=O)oc3C)c2n1Cc1ccc(-c2ccccc2-c2noc(O)n2)cc1`, the Potency result was “inactive”. Turning to `CC1(C)C(=O)C(C)(C)c2cc(C(=O)Nc3ccc(C(=O)O)cc3)ccc21`, the Potency entry is “inactive”. Still for that read-out and setting: to `COC1CCCC/C(C)=C/C2C=C(C)C(C)C3C(CC(C)C)NC(=O)C23C(=O)C1` (stereo not given) belongs “inactive”; to `Cc1cc(C)c(S(=O)(=O)N(Cc2ccc(-c3cccc(S(C)(=O)=O)c3)cc2)Cc2ccc(C(F)(F)F)o2)c(C)c1`, “inactive”. The same measure, in the same setting: the entry for `OCC1OC(Oc2cc(O)c3c(c2)OC(c2ccc(O)cc2)C(O)C3)C(O)C1O` (stereo not given) is “inactive”. With `CC(=O)O[C@H](C[C@@H](C)[C@H]1C(=O)[C@H](O)[C@@]2(C)[C@@H]3CCC4C(C)(C)[C@@H](O[C@@H]5OC[C@H](O)[C@H](O)[C@H]5O)CC[C@@]45C[C@@]35CC[C@]12C)[C@@H]1OC1(C)C` (stereo not given in full), the Potency entry was “inactive”.

Consider `COc1cc(CCc2ccccc2)c(C(=O)O)c2c1CC(C(C)(C)O)O2` (stereo not given), for which the Potency result is “inactive”. In the case of `C=C1C2(CCC(=O)OC2(C)C)CC(OC(=O)/C(C)=C/C)C2(C)C13OC14C(=O)OC(C)(C(=O)C12C(=O)OC4C)C3OC(C)=O` (stereo not given), the Potency result is “inactive”.

For the compound `COc1cc(C)c(C(=O)O[C@H]2[C@@H](O)[C@H](n3ccc(=O)[nH]c3=O)O[C@@H]2CO)c(OC)c1`, the Potency result is “inactive”. The same measure, in the same setting: the entry for `OC[C@H]1O[C@@H](Oc2ccc3c(c2)OC[C@H]2c4cc5c(cc4O[C@@H]32)OCO5)[C@H](O)[C@@H](O)[C@@H]1O` is “inactive”.

Turning to `CC1=CCC2C(C)(CO)CCCC2(CO)C1CO` (stereo not given), the Potency is 13.4 µM (active). Regarding `CC1OC(O[C@H]2[C@@H](O)C[C@@]3(C)C([C@H](O)C[C@]4(C)C3CC=C3C5CC(C)(C)CC[C@]5(C(=O)OC5OC(CO)C(O)C(O)C5OC5OCC(OC6OCC(OC7OCC(O)C(O)C7O)C(O)C6O)C(OC6OCC(O)(CO)C6O)C5O)CC[C@]34C)[C@]2(C)CO)C(O)C(O)C1O` (stereo not given in full), the activity change, negative = thiol reactive is 280% [at 11.5 µM] (inactive).

In the case of `Cc1cc(Nc2ncc(Cl)c(Nc3ccccc3S(=O)(=O)C(C)C)n2)c(OC(C)C)cc1C1CCNCC1`, the Potency result was “inactive”. Regarding `Cc1nn(C)c2c1C(c1ccc(C(F)(F)F)cc1)C(C#N)=C(N)O2` (stereo not given), the Potency is 6.7 µM (active). As for `C=C[C@@]1(C)CC(=O)C2[C@](C)(O1)[C@@H](OC(C)=O)[C@@H](O)[C@H]1C(C)(C)CCC[C@]21C` (stereo not given in full), the activity change, negative = thiol reactive is 58.5% [at 11.5 µM] (inactive). With `COc1cc(/C=C/C(=O)O[C@H]2[C@H](OC(=O)/C=C/c3cc(OC)c(O)c(OC)c3)O[C@H](CO[C@@H]3O[C@H](CO)[C@@H](O)[C@H](O)[C@H]3O)[C@@H](O)[C@@H]2O)ccc1O`, the Potency result is “inactive”. Turning to `CCCCN(CCCC)C(=O)CN1C[C@H](c2ccc3c(c2)OCO3)[C@@H](C(=O)O)[C@@H]1c1ccc(OC)cc1`, the Potency entry was “inactive”. As for `C[C@]1(O)CC[C@@H]2C(C(=O)O)=CO[C@@H](O[C@@H]3O[C@H](COC(=O)c4ccc(O)cc4)[C@@H](O)[C@H](O)[C@H]3O)[C@@H]21`, the Potency is 10.3 µM (active). With `CCOc1cc2ncc(C#N)c(Nc3ccc(OCc4ccccn4)c(Cl)c3)c2cc1NC(=O)/C=C/CN(C)C`, the Potency entry is “inactive”. As for `CC1CCC2C(C)(C)CC(C)(CO)C2(O)C1C(=O)O` (stereo not given), the Potency entry was “inactive”.

Take `CC1=CC(=O)OC(C)(CC(C)(O)C(=O)O)C1` (stereo not given): the Potency entry was “inactive”.

Another assay relates to Nanoluciferase (engineered Oplophorus gracilirostris luciferase). In words: Primary Nanoluciferase (NLuc) qHTS assay for identification of artifact compounds. (AID 1845222).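 Also: NLuc secreted into diluted conditioned medium of S16 cells.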 Particulars: NLuc-conditioned medium, Nano-Glo luminescence, 5 min; series mostly up to 54.1 µM. Summed up: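 S16 cell supernatant NLuc, 1:55; cpds qHTS; 15 min RT dark; Nano-Glo substrate 1:100, 5 min; luminescence; Hill fit of % inhibition.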
As for `CC(=O)[C@@H]1CC[C@]2(C(=O)O)CC[C@]3(C)C(CCC4[C@@]5(C)CC[C@H](O)C(C)(C)C5CC[C@]43C)C12` (stereo not given in full), the Potency entry was “inactive”. The same measure, in the same setting: the entry for `C=C1[C@H]2CC[C@]3(O)[C@@](CC[C@@H]4[C@](C)(C(=O)O)CCC[C@]43C)(C2)[C@H]1OC(=O)/C(C)=C\C` is “inactive”. Turning to `O=C(O[C@H]1[C@@H]2C[C@@H]3OC[C@@](O)([C@H]2[C@H](O[C@@H]2O[C@H](CO)[C@@H](O)[C@H](O)[C@H]2O)O3)[C@@H]1O)c1ccccc1`, the Potency entry is “inactive”. On the same count and under the same terms, to `C[C@H]1[C@H](C)CC[C@]2(C(=O)O)CC[C@]3(C)C(=CC[C@@H]4[C@@]5(C)C[C@@H](O)[C@H](O)[C@@](C)(CO)[C@@H]5CC[C@]43C)[C@H]12` belongs “inactive”. Regarding `CC1=C2CC3OC3(C)CCC3OC3(C)CC2OC1=O` (stereo not given), the Potency result is “inactive”.

In the case of `C=C1C(=O)O[C@H]2[C@H]1[C@@H](OC(=O)C(C)CO)C[C@@]1(C)[C@H](O)CCC(=O)[C@H]21` (stereo not given in full), the Potency entry is “inactive”. Same read-out and setting: to `COc1cc(/C=C/C(=O)OC2[C@H](O)CC(O)(C(=O)O)C[C@H]2O)ccc1O` (stereo not given in full) belongs “inactive”; to `COc1cc(CCc2ccccc2)c(C(=O)O)c2c1CC(C(C)(C)O)O2` (stereo not given), “inactive”; to `OC[C@H]1O[C@@H](Oc2ccc3c(c2)OC[C@H]2c4cc5c(cc4O[C@@H]32)OCO5)[C@H](O)[C@@H](O)[C@@H]1O`, “inactive”. Regarding `C=C[C@@]1(C)CC(=O)C2[C@](C)(O1)[C@@H](OC(C)=O)[C@@H](O)[C@H]1C(C)(C)CCC[C@]21C` (stereo not given in full), the activity, negative = inhibition was 3.51% [at 11.6 µM] (inactive). `C[C@]1(O)CC[C@@H]2C(C(=O)O)=CO[C@@H](O[C@@H]3O[C@H](COC(=O)c4ccc(O)cc4)[C@@H](O)[C@H](O)[C@H]3O)[C@@H]21`: the Potency result was “inactive”.

The values are drawn from PubChem BioAssay (NCATS).
